Calls of active or inactive are those of the source. Rule for the calls: active = hit-call score of the fitted dose curve at least 0.9, where 1 is the maximum; inactive = score below 0.9.

Here are results for 40 molecules from PubChem BioAssay (EPA / NIEHS).

Cellular tumor antigen p53 (Homo sapiens), sequence (P04637 whole entry, looked up): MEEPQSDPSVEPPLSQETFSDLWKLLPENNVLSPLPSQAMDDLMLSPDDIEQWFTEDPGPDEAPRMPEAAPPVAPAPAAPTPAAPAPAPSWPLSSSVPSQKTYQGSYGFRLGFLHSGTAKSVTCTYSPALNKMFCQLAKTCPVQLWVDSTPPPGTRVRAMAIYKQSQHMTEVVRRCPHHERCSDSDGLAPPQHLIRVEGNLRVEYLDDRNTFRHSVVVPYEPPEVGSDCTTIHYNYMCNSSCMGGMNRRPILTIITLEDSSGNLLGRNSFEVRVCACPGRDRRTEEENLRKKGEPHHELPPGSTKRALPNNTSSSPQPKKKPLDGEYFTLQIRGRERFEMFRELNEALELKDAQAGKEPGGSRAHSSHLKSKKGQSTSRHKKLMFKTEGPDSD

Read-out in this assay: Cellular tumor antigen p53 (Homo sapiens) (UniProt P04637)
The assay can be described thus: LTEA_HepaRG_TP53: Life Technologies and Expression Analysis (LTEA) Assay for Tumor Protein P53 (TP53) using HepaRG (AID 2283537). As to conditions: mRNA level, 48 h; actives raise or lower the signal. As for the experimental part:
LTEA_HepaRG is a cell based, multiplexed-readout assay that uses HepaRG, a human liver cell line, with measurements taken at 48 hours after chemical dosing on a 96-well plate.LTEA_HepaRG_TP53 is one of 102 assay component(s) measured in the LTEA HepaRG cell culture assay. It is a marker of Oxidative Stress.Data from the assay component LTEA_HepaRG_TP53 was analyzed into 1 endpoint. This assay endpoint, LTEA_HepaRG_TP53, was analyzed with bidirectional fitting relative to DMSO as the negative control and baseline of activity. Using a type of inducible reporter, measures of mRNA induction for gain or loss-of-signal activity can be used to understand regulation of transcription factor activity. To generalize the intended target to other relatable targets, this assay endpoint is annotated to the dna binding intended target family, where the subfamily is tumor suppressor.
A total of 1060 chemcials from the ToxCast library were tested in eight-point concentration-response experiments. Cell culture and cytotoxicity assays were conducted at Thermo Fisher Scientific's Custom Services facility (Madison, WI). A single lot of human HepaRG cells (Thermo Fisher Scientific, Frederick, MD) was used for the cell culture experiments. 96-well format collagen type I coated plates of human HepaRG cells were prepared using established methods. Briefly, cryopreserved HepaRG cells were thawed, plated at a density of approximately 100,000 cells/well in HepaRG Thaw, Plate, and General Purpose media (HPRG770, Thermo Fisher Scientific), and incubated for 48 hours. 0.5% DMSO was selected as vehicle control to balance the requisite need of DMSO in HepaRG cultures to maintain differentiation (for example, baseline metabolism, proportions of hepatocytes vs. cholangiocytes), while enabling further hepatic receptor pathway activation (for example, PXR and CAR) in response to chemical exposure. 48 hours after plating, the culture medium was replaced with HepaRG Serum-Free Incudtion Media. Cells were exposed to each test chemical in duplicate and maintained in CO2 incubators for another 48 hours. Chemical plates were thawed to room temperature and 200x concentrations of treatment groups were prepared. 8-point conentration-reponse curves were made with the highest exposure at 100 uM, followed by half-log dilutions, all in 0.5% DMSO. Each test plate contained variouse controls, induction positive controls (1mM phenobarbital), cytotoxicity positive controls ([…] aflatoxin B1), vehicle controls (0.5% DMSO), and total lysis controls (0.5% DMSO). Cell morphology images were taken using an Essen IncuCyte FLR automated microscope, with six 96-well plates imaged in about 24 minutes. Images were captured and exported and JPEG files. Spent culture media was transfered to black-well plates for the LDH assay, and remaining media was sorted at -80 C for later use. Cells were treated with RLT buffer and frozen until shipped for gene expression analysis. Total RNA was isolated from the cell suspension in 75 uL of Buffer RLT (Qiagen, Germantown, MD 20874) by Quintiles/Expression Analysis (Durham, NC) using a custom isolation procedure. Total RNA from each plate well was transferred to a preamplification plate. Fluidigm's 96.96 Dynamic ArrayTM (Fluidigm, Amsterdam, the Netherlands) technology was used for gene expression analyses by quantitative reverse transcription polymerase chain reaction (qRT-PCR, performed by Quintiles/Expression Analysis, Durham, NC)89. Standard TaqManTM Assays (Applied Biosystems/ThermoFisher Scientific, Foster City, CA) were used to assess the expression of 93 genes selected based on their selectivity and sensitivity to important hepatic receptors known to be modulated by environmental chemicals; importance in human hepatocyte functionality; and hepatotoxicity. […]
Take `CCCCCCCCC(=O)O`: the molecule was called inactive.
Consider `O=C(OCCOCCOC(=O)c1ccccc1)c1ccccc1`, for which the result was inactive.
The same measure, in the same setting: with `Nc1cccc2c(N)cccc12` the entry was “inactive”.
For `COCC(C)O` (stereo not given), the molecule was classed as inactive.
`COC(=O)CCCCC(=O)OC`: the result was inactive.
As to `NC(=O)N1C(=O)C(C(=O)c2cc(Cl)cs2)c2cc(F)c(Cl)cc21` (stereo not given), the AC50 was 94.4 µM (active).
Turning to `CCN(CC)CCNc1ccc(CNC=O)c2sc3ccc(OC)cc3c(=O)c12`, the AC50 was 16.6 µM (active).
As to `N#C[C@@H]1CC(F)(F)CN1C(=O)CNC1CC2CCC(C1)N2c1ncccn1` (stereo not given in full), the result was inactive.
For the molecule `CC(C)(C)c1cccc(C(C)(C)C)c1O`, the result was inactive.
As to `CCCOc1sc(C(=O)N2CCC(c3cc(CN)ccc3F)CC2)c(C)c1Br`, the molecule was classed as inactive.
The same measure, in the same setting: next, `c1ccc2c(c1)ccc1ccccc12`: “inactive”.
In the case of `CC(C)(C)CC(C)(C)c1ccc(O)c(-n2nc3ccccc3n2)c1`, the molecule was called inactive.
The same measure, in the same setting: with `CC(=O)CC(C)(C)O` the entry was “inactive”.
The same measure, in the same setting: next, `CCCCOCCO`: “inactive”.
For `CN1CCN(c2ccccc2/C=C2\SCCN(c3ccc(Cl)c(Cl)c3)C2=O)CC1`, the outcome was inactive.
As to `c1ccc2c(c1)Cc1ccccc1-2`, the outcome was inactive.
Regarding `O=c1c(-c2ccc(O)cc2)coc2cc(O)ccc12`, the outcome was inactive.
On to `CCCCCCCCCCCCCCCS(=O)(=O)Oc1ccccc1`, for which the call was inactive.
The same measure, in the same setting: next, `C=C(C)C(=O)OCCC(F)(F)C(F)(F)C(F)(F)C(F)(F)C(F)(F)C(F)(F)F`: “inactive”; `CN(C)C=O`: “inactive”.
`OC1CCCCC1`: the call was inactive.
On to `O=C(O)Cc1cc(I)c(Oc2cc(I)c(O)c(I)c2)c(I)c1`, for which the AC50 was 59.1 µM (active).
With `CC(=O)NC1(c2cccc(F)c2)CCN(CC[C@@]2(c3ccc(Cl)c(Cl)c3)CN(c3ccccc3)C(=O)CO2)CC1`, the outcome was inactive.
Take `CCCCCCCCCCCCN1CCCC1=O`: the molecule was classed as inactive.
As for `CC1=C(/C=C/C(C)=C/C=C/C(C)=C/C(=O)O)C(C)(C)CCC1`, the call was inactive.
Regarding `CC(O)CO` (stereo not given), the molecule was classed as inactive.
Same read-out and setting: next, `CCC(C)(C)C1CCC(O)CC1` (stereo not given): “inactive”.
In the case of `NC(=O)N(O)[C@@H]1C=C[C@H](Oc2cccc(Oc3ccc(F)cc3)c2)C1`, the AC50 was 50 µM (active).
On to `CC#C[C@]1(O)CC[C@H]2[C@@H]3CCC4=CC(=O)CCC4=C3[C@@H](c3ccc(N(C)C)cc3)C[C@@]21C`, for which the AC50 is 20.4 µM (active).
Regarding `CCCCCCCCOC(=O)CCCCCCCCC(=O)OCCCCCCCC`, the molecule was called inactive.
As to `CCCCC(CC)COC(=O)CCCCC(=O)OCC(CC)CCCC` (stereo not given), the result was inactive.
For `Oc1cccc(O)c1`, the result was inactive.
The same measure, in the same setting: with `C#C[C@]1(O)CC[C@H]2[C@@H]3CCC4=CC(=O)CC[C@@H]4[C@H]3CC[C@@]21C` the entry was “inactive”; with `CCCCCCCC(=O)O`, “inactive”; with `OC1CCC(C2CCCCC2)CC1` (stereo not given), “inactive”.
Take `C[C@@H]1C[C@H]2[C@@H]3CCC4=CC(=O)C=C[C@]4(C)[C@@]3(F)[C@@H](O)C[C@]2(C)[C@@]1(O)C(=O)COP(=O)(O)O`: the outcome was inactive.
On the same count and under the same terms, with `ClC1=C(Cl)C(Cl)(Cl)C(Cl)=C1Cl` the entry was “inactive”; with `COCC(C)OCC(C)O` (stereo not given), “inactive”.
Take `Oc1cc2ccccc2c2ccccc12`: the call was inactive.
The same measure, in the same setting: with `CC(C)(C)c1cc(C(C)(C)C)c(O)c(C(C)(C)C)c1` the entry was “inactive”.

For orientation: AC50 means the concentration giving half of the maximal activity seen.
